p53 reactivator – re-activators of mutant p53; H1299 p53-A138V BP100-luciferase reporter, luminescence, 24 h; Potency, µM (top dose mostly 92.2 µM), for the others: at the highest dose activity change, positive = activation, most hits filed as activators; 320,000 tested, 0.063% active; also: potency is read from the fitted curve at half-maximal effect; % of control where 0% means no effect; nearly all actives have a fitted effect of over 45% in size
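p53-null H1299 cells stably carrying temperature-sensitive p53-A138V and a BP100-luciferase reporter were pinned with compounds (4-point, 1:5 series) and held 24 hrs at 37 deg C. Luminescence was read 10 min after detection reagent.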
Nrf2 ARE act – activators of Nrf2 (ARE) signaling; 410,000 tested, 0.31% active; AID 624171; Potency, µM (doses to about 46.1 µM), for the others: at the highest dose activation, hits mostly activators; AREc32 ARE-luciferase reporter (MCF7-derived line), luminescence, 24 h; also: potency is read from the fitted curve at half-maximal effect; % of control where 0% means no effect; nearly all actives have a fitted effect of over 65% in size
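Reporter line AREc32 (ARE-Fluc), seeded overnight in OPTI-MEM with 5% FBS; compound pin-transferred, 24 hr at 37 deg C, 5% CO2; luminescent read-out.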
IL-2 act – IL-2 activation; IL-2 activation reporter assay, cell-based qHTS; stimulated with anti-CD3/CD4/CD28 beads; in transgenic mouse T cells; activation, % (series mostly up to about 46 µM); 360,000 tested, 0.065% active; AID 652025; in the data active = activation above about 50%; inconclusive = mostly about 30% to 49%; also: 0% is about no effect
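Unstimulated transgenic mouse T cells, 750 per well, received compound and, after 60 minutes, anti-CD3/anti-CD4 bead plus anti-CD28 stimulation. EGFP and DsRed were quantified after 18 hours.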
Nrf2 inh – blocks Nrf2 signaling. A549 ARE-Fluc reporter, luciferase luminescence, 18-24 h. Potency, µM (doses to about 46 µM), for inactives: at the highest dose activity change, negative = inhibition, actives largely listed as inhibitors. 360,000 tested, 2.1% active. AID 504444; also: potency is read from the fitted curve at half-maximal effect; % is scaled to controls: 0 for no effect and ±100 for the full control effect; nearly all actives have a fitted effect of over 60% in size
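In this cell-based qHTS, ARE-driven firefly luciferase in A549 cells reports Nrf2 activity; the luminescent signal after BugLite lysis is the measured value, with a prior CellTiter-Fluor read for cell health.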
BRCA1 expr up – BRCA1 expression activation | MCF7-BRCA1-FFLuc reporter, luminescence, 48 h; response scale: scaled: vehicle 0%, 10 µM genistein 100% | Potency, µM (titrated, usually from 46.1 µM), inactives show at the top dose activation, most hits filed as activators | 380,000 tested, 1.1% active; also: potency is read from the fitted curve at half-maximal effect; nearly all actives have a fitted effect of over 80% in size
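Cells: MCF7-BRCA1-FFLuc, 2000/well. Exposure: 48 h, 37 °C, 5% CO2. Read: luminescence, 15 min post-substrate. Controls: genistein 10 microM (maximal activation), DMSO (neutral).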
A549 tox – kills or reduces viability of A549 cells in Nrf2 counter-screen; Potency, µM (series often up to 46 µM), without a hit: top-dose activity change, negative = cytotoxicity, most hits filed as inhibitors; 390,000 tested, 0.16% active; AID 504648; A549 ARE-Fluc cells, CellTiter-Fluor viability, 18-24 h; also: potency is read from the fitted curve at half-maximal effect; % is scaled to controls: 0 for no effect and ±100 for the full control effect
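Cytotoxicity counterscreen: CellTiter-Fluor fluorescence was measured in A549 ARE_Fluc cells after 18-24 h of compound exposure in a concentration series. The subsequent BugLite luminescent read reports ARE-luciferase activity.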
* hit, by the source's call; u = inconclusive; x = no result shown; [ ] = remark or other dose. Compounds with a hit are over-represented: about 3.2% of the library has one in this group of screens. Unless noted, calls follow the shape of the dose curve; as a rule, active = well fitted curve in the direction sought with a large enough effect; inconclusive = small, poorly fitted or top-dose-only effect, or another doubt; inactive = no such curve, though single readings can be large; an effect the other way counts as inactive or inconclusive.

SMILES	p53 reactivator	Nrf2 ARE act	IL-2 act	Nrf2 inh	BRCA1 expr up	A549 tox
O=C(COc1ccc(S(=O)(=O)NC2CCCCC2)cc1)N1CCN(c2ccc(F)cc2)CC1	-5.2%	0.3%	-3.2	14.6µM*	-37.0%	0.6%
Cn1c(CCNC(=O)c2ccco2)nc2cc(NC(=O)c3ccccc3Cl)ccc21	8.9%	1.9%	2.7	12.1%	8.91µM*	1.2%
Cc1cc2c(s1)c1cnn(Cc3cc(Cl)ccc3F)c(=O)c1n2C	x	x	x	18.5%	x	2.0%
C[N+]1(CC(=O)c2ccc(O)c(O)c2)CCOCC1	x	x	x	x	6.1%	x
Cn1nc(-c2ccc(F)cc2)nc2c(=O)n(C)c(=O)nc1-2	x	x	x	2.31µM*	-79.4%	2.91µM*
O=C1c2ccccc2-c2onc3ccc(NCc4ccco4)c1c23	13.1%	u	3.2	-28.2%	-43.7%	u
O=C(COC(=O)c1cc([N+](=O)[O-])ccc1NCCO)Nc1ccc2c(c1)OCO2	1.5%	3.9%	-0.8	10.3µM*	-30.8%	u
Cc1ccccc1C(=O)N1CCN(c2ccc(NC(=S)NC(=O)c3ccco3)cc2)CC1	x	2.0%	-0.5	u	-83.2%	9.8%
O=C(c1cc2ccccc2oc1=O)N1CCN(c2ccc(Cl)cc2)CC1	x	3.5%	x	-2.4%	x	2.6%
COc1ccc(CN2CCC3C=CCC(C(=O)O)C3C2=O)cc1OC (centres undefined)	x	x	x	7.5%	x	1.0%
COc1ccc(C(=O)Nc2ccccc2C(=O)Nc2ccccc2C(=O)O)cc1	-4.3%	1.0%	-1.1	-3.0%	u	-14.1%
Clc1ccc(Br)cc1-c1nc(-c2ccncc2)no1	u	3.98µM*	-3.2	u	-31.9%	0.4%
CC(=O)c1ccc(NC(=O)CSc2nccn2C)cc1	5.1%	4.2%	-0.3	u	11.2µM*	11.0%
Cn1cccc1CNC(=O)Nc1ccc(Cl)c(Cl)c1	21.8%	-0.2%	1.3	u	2.24µM*	-2.8%
O=S(=O)(c1ccc2c(c1)OCO2)N1CCN(S(=O)(=O)c2c(F)cccc2F)CC1	x	x	x	0.9%	x	-5.1%
Cc1cc2c(s1)c1cnn(Cc3ccccc3Br)c(=O)c1n2C	x	x	x	5.4%	x	-10.8%
Cc1nc([N+](=O)[O-])c(Br)n1CC(=O)c1ccccc1	-18.5%	u	-1.8	x	-11.7%	u
CC(C1CC1)N(Cc1ccccc1)C(=O)NC(=O)c1ccccc1 (centres undefined)	0.2%	-0.2%	-3.6	-7.4%	5.7%	2.3%
O=C(Nc1ccc(F)c(Cl)c1)c1cc(C2CCCN(C(=O)C3CC3)C2)on1 (centres undefined)	x	0.9%	2.1	x	2.82µM*	x
CCN(CC)C(=O)[C@H]1C[C@H](CC(=O)NCC23CC4CC(CC(C4)C2)C3)C(=O)N2CCc3c([nH]c4cc(-c5ccco5)ccc34)[C@]12C	-9.2%	0.3%	-0.6	-18.9%	-3.1%	-3.4%
CCCNS(=O)(=O)c1ccc(CCC(=O)Nc2cc(Cl)ccc2Oc2ccccc2)cc1	15.5%	3.3%	-0.9	16.4µM*	-100.7%	u
CCc1ccc(NC(=O)Nc2ccc3c(c2)CCC3)cc1	10.1%	-0.6%	-1.5	u	3.55µM*	4.8%
COC(=O)c1sc(NC(=O)c2oc3ccccc3c2C)nc1C	23.9%	7.4%	1.2	u	7.08µM*	-4.3%
O=C(NCC1OCCc2ccccc21)c1ccc(NC(=O)c2ccc(Cl)cc2Cl)cc1 (centres undefined)	-9.2%	-0.6%	0.6	-26.7%	-9.2%	-9.2%
CC(C)N(C(=O)[C@H]1C[C@H](CC(=O)NCCCN(C)C)C(=O)N2CCc3c([nH]c4cc(CCC(=O)N(C)C)ccc34)[C@]12C)C(C)C	12.1%	-0.9%	-0.2	1.3%	6.5%	-3.1%
SMILES	p53 reactivator	Nrf2 ARE act	IL-2 act	Nrf2 inh	BRCA1 expr up	A549 tox
COc1ccc(-c2cn3cccc(C)c3n2)cc1Br	u	8.4%	-0.1	u	3.55µM*	2.5%
Cc1ccc(C(=O)OCc2c(C)noc2C)cc1NC(=O)c1ccco1	-0.1%	3.98µM*	0.1	10.8%	-61.8%	-4.7%
CCOc1cc(C2NC(=O)c3c(sc4c3CCN(C)C4)N2)ccc1OC(=O)c1ccccc1Cl (centres undefined)	x	-2.1%	x	8.2µM*	x	-6.8%
CCN(CC)c1ccc(Nc2cc3n(c(=O)n2)CCc2cc(OC)c(OC)cc2-3)cc1	-4.2%	3.8%	-0.6	16.4µM*	-75.5%	-3.9%
Cc1oc(-c2ccccc2)nc1Cn1cccc1C1=NC(c2ccccc2)CO1 (centres undefined)	7.5%	-0.4%	-2.5	20.6µM*	-43.2%	-9.5%
O=c1c2sc3ccccc3c2n(Cc2cccc(C(F)(F)F)c2)c(=O)n1-c1ccccc1	x	-0.4%	x	-16.1%	0.1%	-10.2%
CN=Cc1nc(-c2ccccc2)oc1O	u	0.2%	-0.5	u	u	u
O=C(Nc1ccc(N2CCCCC2)cc1)c1cccnc1Cl	16.9%	2.1%	4.0	0.6%	10µM*	6.4%
O=C(Nc1ccc(Cn2cccn2)cc1)c1ccc(COc2ccc(Br)cc2)cc1	0.8%	0.0%	-3.4	5.9%	39.9%	-0.3%
CCn1c(C(=O)N2CCCC(C(=O)NCCCc3ccccc3)C2)cc2sccc21 (centres undefined)	2.0%	2.7%	0.5	16.4µM*	-54.9%	u
CS(=O)(=O)Nc1cccc(-c2cc(F)c(S(=O)(=O)N3CCN(S(=O)(=O)c4ccc5c(c4)OCCO5)CC3)cc2F)c1	x	x	x	-21.8%	x	-0.2%
Cc1nc(NC(=O)C(Cl)Cl)sc1C(=O)N(C)C	-0.9%	2.7%	-0.3	-7.4%	-6.5%	0.3%
CCOC(=O)c1c(C)oc2c1c(C=NCCC(=O)O)c(O)c1ccccc12	5.5%	4.6%	1.4	20.6µM*	8.5%	u
Cc1ccc(-n2nc(CO)c(C(=O)NCCCCc3ccccc3)n2)cc1	x	-0.5%	x	3.4%	x	4.3%
Cc1cc(=O)oc2c(C)c(OCC(=O)N3CCN(c4ccc(F)cc4)CC3)ccc12	-9.4%	0.6%	-2.5	u	6.4%	1.3%
CNc1c(Br)cc(/C=C2\C=C(C(O)c3cc(Br)c(NC)c(Br)c3)c3ccccc32)cc1Br (centres undefined)	x	x	x	x	-15.6%	x
CN(N)c1nc(C(F)(F)F)nc2ccccc12	-3.4%	-0.4%	0.2	-10.1%	10.7%	0.5%
CCCCn1cnc2c(cnn2-c2ccc(F)cc2)c1=O	u	3.5%	0.0	10.6%	u	10.0%
Cc1ccc(C(=O)Nc2ccc3c(c2)N(C)C(=O)c2ccccc2S3)cc1F	x	0.1%	x	x	x	u
CCOC(=O)c1sc(NC(=O)c2ccc(S(=O)(=O)N3CCCCCC3)cc2)nc1-c1ccccc1	1.8%	-0.1%	2.4	u	-44.4%	-7.3%
CCCCN1/C(=C/c2cccc[n+]2C)Sc2cc(NC(C)=O)ccc21	5.3%	-0.6%	2.5	0.1%	2.0%	-1.6%
CC(=O)N1CCN(c2ccc(NC(=O)c3ccc(Cl)cc3)cc2)CC1	x	-0.7%	4.5	-9.3%	1.3%	-1.0%
